# Most compounds without a hit are left out; they make up all but 6.3% or so of the library.
# tim10-1 inh = growth inhibitors of tim10-1 mutant yeast; S. cerevisiae tim10-1 ts strain growth, BacTiter-Glo, 24 h; inhibition, % at 20 µM; 330,000 compounds, 2.2% hits; AID 463190;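 active = inhibition of at least 40%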;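 also: mutant grown at 25 °C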
# Mdm2 MdmX PPI = disrupts the human Mdm2-MdmX interaction. O15151+Q00987. SaOS-2 split-luciferase Mdm2/MdmX complementation, luminescence. inhibition, % at 8 µM. 330,000 compounds, 3% hits;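 active = inhibition of at least 50% at 8 µM in the primary screen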
# tim23-1 inh = inhibits growth of tim23-1 mutant yeast; S. cerevisiae tim23-1 growth, BacTiter-Glo luminescence, 24 h; inhibition, % at 20 µM; 330,000 compounds, 1.3% hits;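 active = growth inhibition of the mutant yeast at or above 50%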;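 also: temperature-sensitive mutant grown at 25 °C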
# MPTP block = inhibitors of mitochondrial permeability transition pore. isolated mouse mitochondria, Ca2+ swelling absorbance, 30 min. 360,000 compounds, 1.4% hits. inhibition, % at 10 µM. AID 602449;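 active = inhibition of 50% or more, scaled per plate between neutral and stimulator controls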
# TIM10 inh = TIM10 yeast growth inhibition | 330,000 compounds, 1.4% hits | S. cerevisiae TIM10 strain growth, BacTiter-Glo luminescence, 24 h | inhibition, % at 10 µM;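 active = inhibition of 40% or more at the single tested concentration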;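 also: wild-type TIM10 isogenic control strain grown at permissive 25 °C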
# tim23-1 confirm = tim23-1 yeast growth inhibition, confirmed. shares compounds with tim23-1 inh. 4,400 compounds, 83% hits. inhibition, % at 20 µM. AID 463218. S. cerevisiae tim23-1 growth, BacTiter-Glo luminescence, 24 h;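 active = inhibition above about 39% in either of two replicate wells at 20 µM, limit read from the data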;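 also: temperature-sensitive tim23-1 mutant grown at 25 °C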
# Mdm2 MdmX conf = human Mdm2/MdmX binding inhibition, confirmed. inhibition, % at 8 µM. shares compounds with Mdm2 MdmX PPI. 10,000 compounds, 55% hits. luminescent assay; in the data active = inhibition above about 40%
# Full FLuc ctr = full-length luciferase inhibition in Mdm2/MdmX counter-screen. SaOS-2 full-length luciferase counterscreen, luminescence. shares compounds with Mdm2 MdmX PPI. 6,200 compounds, 77% hits. inhibition, % at 8 µM;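 active = mean inhibition at 8 µM reaching about 37%, which flags the compound as non-specific, limit read from the data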;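 also: p53-null SaOS-2 cells with luciferase driven by a doxycycline-inducible promoter; compound on cells about two nights before reading with doxycycline added after day one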
# Numbers stand for hits; . = inactive; / = not tested or not shown.
SMILES,tim10-1 inh,Mdm2 MdmX PPI,tim23-1 inh,MPTP block,TIM10 inh,tim23-1 confirm,Mdm2 MdmX conf,Full FLuc ctr
CCCNC(=O)C1(C)CCN(C(=O)c2cc(F)cc(F)c2)C1 (centres undefined),/,/,/,.,/,/,/,/
O=C(N/N=C/c1c(O)ccc2ccccc12)Nc1ccccc1,.,.,.,/,.,/,/,/
Cc1ccc(C)c(N2CCN(C(=O)c3ccc(CS(=O)(=O)c4ccccc4C)o3)CC2)c1,.,.,.,.,.,/,/,/
COC(=O)CSC1=C(C#N)C(c2ccc(C(C)C)cc2)CC(=O)N1 (centres undefined),.,.,.,.,.,/,/,/
CCOc1cccc(N2C(=O)CC(N(CCc3ccc(OC)c(OC)c3)C(=O)CC)C2=O)c1 (centres undefined),.,.,.,.,.,/,/,/
CC(C)c1ccc(NC(=O)c2cc(-c3cc(F)ccc3OCC3CCCO3)n[nH]2)cc1 (centres undefined),/,/,/,.,/,/,/,/
O=c1c(OCc2ccccc2)cccn1Cc1ccccc1,/,/,/,.,/,/,/,/
COc1ccc(/C=C2\COc3ccccc3C2=O)c(OC)c1,.,59,55,.,.,50,.,76
COc1ccccc1-c1sc2ccccc2c1-c1ccc(OCCN2CCCCC2)cc1,.,67,52,.,.,.,44,55
Cc1ccc(S(=O)(=O)/C(C#N)=C/c2c(Oc3ccc(Cl)cc3)nc3c(C)cccn3c2=O)cc1,.,59,50,/,.,.,.,/
CCn1c(SCc2ccccc2Cl)nc2nc3c(cc2c1=O)CCCC3,/,/,/,.,/,/,/,/
CC(=O)NC(c1ccccc1)c1cc(Cl)c2cccnc2c1O (centres undefined),.,77,56,.,.,67,64,.
Clc1cc2cccnc2c2ncccc12,.,77,65,.,.,.,81,.
CCCNC(=O)N(C)C[C@@H]1Oc2cc(C#CC(C)(C)O)ccc2S(=O)(=O)N([C@H](C)CO)C[C@H]1C,/,/,/,.,/,/,/,/
COC(=O)[C@@]12C[C@@H](CC(=O)NCC3CCCCC3)C(=O)N(Cc3ccc4c(c3)OCO4)C1=CCC(C)(C)C2,/,/,/,.,/,/,/,/
CCOc1cc(/C=C2\COc3ccccc3C2=O)cc(Br)c1OCC(=O)N(C)C,.,97,50,.,.,57,74,59
O=Cc1cc2ccccc2nc1SCc1ccc(Cl)c(Cl)c1,.,64,60,.,.,44,62,86
O=C(Cc1ccccc1)Nc1ccc(NC(=S)NC(=O)c2ccccc2)cc1,.,.,.,.,.,/,/,/
CC1(C(=O)Nc2ccc3c(c2)OCCO3)CSCC(=O)N1C1CC1 (centres undefined),/,/,/,.,/,/,/,/
CCCCNC(=O)C[C@@H]1C[C@@]2(C(=O)OC)CCCCC=C2N(Cc2ccccc2)C1=O,/,/,/,.,/,/,/,/
CCC(C)[C@H](N)C(=O)N[C@H]1CCC2C3CC=C4C[C@@H](O)CC[C@]4(C)C3CC[C@@]21C (some centres undefined),/,/,/,.,/,/,/,/
O=C(CCl)Nc1cn(-c2ccccc2)nc1-c1ccccc1,.,75,60,.,.,.,.,.
CCOC(=O)c1sc(=N)n(-c2ccc(OC)cc2)c1C,.,.,.,.,.,/,/,/
Oc1c(C(c2ccccn2)N2CCCCC2)cc(Cl)c2cccnc12 (centres undefined),.,65,53,.,.,64,46,43
COc1nn(-c2ccccc2)c(=O)c(Cl)c1Cl,.,100,51,.,.,.,62,.
SMILES,tim10-1 inh,Mdm2 MdmX PPI,tim23-1 inh,MPTP block,TIM10 inh,tim23-1 confirm,Mdm2 MdmX conf,Full FLuc ctr
CC1(C(=O)O)CCCN1C(=O)c1ccccc1OC(F)(F)F (centres undefined),/,/,/,.,/,/,/,/
c1ccc(-c2sc3ccccc3c2-c2ccc(OCCN3CCCC3)cc2)cc1,.,100,61,.,.,42,46,58
Cc1cc2cc(CN(CC3CCCO3)C(=S)Nc3ccccc3)c(=O)[nH]c2cc1C (centres undefined),.,67,55,.,.,50,56,59
COc1ccc(C(=O)n2cc(C(=O)c3cc(C)ccc3O)cn2)cc1,.,.,.,.,.,/,/,/
Cn1cc([C@]2(O)C(=O)Nc3ccc(Br)cc32)c2ccccc21,/,/,/,.,/,/,/,/
N#Cc1ccccc1OCc1nnc(-c2ccccc2Br)o1,.,.,.,.,.,/,/,/
Oc1c(Cl)cc(CN2CCOCC2)c2cccnc12,.,78,51,.,.,.,84,42
O=C(CCl)Nc1cccc(Oc2ccccc2)c1,.,94,52,.,.,.,.,/
CCCCCCN1C[C@@H](n2cc(C3CC3)nn2)[C@H](O)C[C@@H]1c1ccc(OC)cc1,/,/,/,.,/,/,/,/
Cn1c(=O)c(C(=O)Nc2ccccn2)c(O)c2ccccc21,.,67,57,.,.,58,60,.
CCCCN1C(=O)C(CC(=O)NC2CCCC2)CC(C(=O)N(C(C)C)C(C)C)=C1C (centres undefined),/,/,/,.,/,/,/,/
COc1ccc(C(=O)Nc2nc3ccccc3[nH]2)cc1,.,56,60,.,.,61,.,83
CCC(=O)NC(c1cccs1)c1cc(Cl)c2cccnc2c1O (centres undefined),.,86,51,.,.,70,76,.
Cc1c(CCOC(=O)C23CC4CC(CC(C)(C4)C2)C3)sc[n+]1CC(=O)c1ccccc1,.,54,62,.,.,.,.,/
CCOC(=O)C1=C(N)Oc2ccc3ccccc3c2C1c1ccc(O)cc1 (centres undefined),.,.,.,.,.,/,/,/
Cc1ccc(/C=c2\sc3nc(-c4cccnc4)nn3c2=O)cc1,/,/,/,.,/,/,/,/
O=c1[nH]c(CCl)nc2cc(-c3ccc(F)cc3)sc12,.,94,59,.,.,58,.,/
O=C(c1ccco1)N1CCN(C(=O)N2c3ccccc3Sc3ccccc32)CC1,.,52,56,.,.,.,63,92
COCCn1c(=NC(=O)c2sc3ccccc3c2Cl)sc2cc(S(N)(=O)=O)ccc21,.,.,.,.,.,/,/,/
CCC(C)(C)c1ccc(OCCCC[n+]2cccc(C)c2C)c(C(C)(C)CC)c1,.,100,59,.,.,36,98,53
Cc1csc(NC(=O)c2ccc(Cl)cc2[N+](=O)[O-])n1,.,.,.,.,.,/,/,/
COc1cccc(N=Nc2ccc(O)c3ncccc23)c1,.,82,62,.,.,56,92,.
O=C(Nc1nccs1)c1ccc(F)c(S(=O)(=O)N2CCOCC2)c1,.,.,.,.,.,/,/,/
COC(=O)c1ccc(-n2c(C)cc(C(=O)CCl)c2C)cc1,.,94,52,.,.,.,62,58
O=S(=O)(CCSc1ccccn1)c1nc2ccccc2s1,.,80,55,.,.,49,48,39
COc1ccccc1N1CCN(C(=O)c2ccc(-c3ccc(Cl)cc3)o2)CC1,.,56,52,.,.,48,56,59
COC(=O)C1(C(=O)OC)C[C@H](c2ccc(OC)cc2)N(Cc2ccccc2OC)[C@@H]1c1ccc(OC)cc1,/,/,/,.,/,/,/,/
O=[N+]([O-])c1cc(Br)c(Nc2ccccc2)c([N+](=O)[O-])c1,.,92,54,.,.,.,50,79
CCOC(=O)Nc1nc(-c2ccccc2)c(C(=O)c2ccc(Cl)cc2)s1,.,66,53,.,.,59,60,106
CCN(CC)C(=O)C1=C(C)N(Cc2ccc(OC)cc2)C(=O)C(CC(=O)NCCN2CCOCC2)C1 (centres undefined),/,/,/,.,/,/,/,/

# Screening results (PubChem)
